The source of these data is PMC7819943, “Rice protein-binding microarrays: a tool to detect cis-acting elements near promoter regions in rice”.

The full ranking holds about 39,000 sequences; the median of “fluorescence intensity (a.u.)” is about 4,300, and the highest 2% start at about 39,000. For the sample, the highest values were picked, then their nearest neighbours and some sequences at random.

In this assay the target is T1, OsSMF1 (Oryza sativa, UniProt Q6ZLB0 1-436).
T1 sequence: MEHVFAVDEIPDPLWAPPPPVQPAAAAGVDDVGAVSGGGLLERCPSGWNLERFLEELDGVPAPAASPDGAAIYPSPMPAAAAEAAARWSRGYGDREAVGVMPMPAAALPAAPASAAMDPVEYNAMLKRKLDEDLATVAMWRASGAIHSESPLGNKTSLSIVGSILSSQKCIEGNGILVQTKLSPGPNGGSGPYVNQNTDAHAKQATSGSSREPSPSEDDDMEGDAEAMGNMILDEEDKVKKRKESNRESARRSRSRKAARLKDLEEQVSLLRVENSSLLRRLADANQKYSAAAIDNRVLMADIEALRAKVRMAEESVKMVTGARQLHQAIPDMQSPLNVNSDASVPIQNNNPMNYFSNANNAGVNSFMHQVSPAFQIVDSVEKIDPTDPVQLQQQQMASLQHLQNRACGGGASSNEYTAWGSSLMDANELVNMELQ
The experiment in a line: protein-binding microarray (RPBM); PBS, 2% BSA, 51.3 ng/ul salmon testes DNA, 50 uM zinc acetate, 200 nM TF, 25 C, 1 h; high values mean tight binding. To be noted: protein: recombinant; tags: N-terminal polyhistidine and DsRed monomer fusion (pET32a); chain copies: 2; label: CyDye5-dUTP incorporated in the synthesized complementary strand; 3' TTTTT single-stranded linker to array surface; dsDNA, one strand shown. The method in brief:
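Ni–NTA purification followed expression in E. coli BL21-CodonPlus of transcription factors fused N-terminally to a polyhistidine tag and DsRed. At 200 nM in PBS with 2% BSA, salmon testes DNA and 50 µM zinc acetate, the protein was incubated for 1 h at 25 °C with a custom Agilent array that had been primer-extended with Cy5-dUTP and blocked with 2% BSA. After washing, the array was read on an Axon 4000B scanner. The binding signal is per-feature fluorescence intensity in arbitrary units.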
Take “CCGGGGTGTCAGAAATCCAGGCCCACCCGTCAGCGACGCGCGGAGTCACCTAGTGCAG”: the binding signal is 4130 fluorescence intensity (a.u.). As for “TCTTCTGAATGCTCACAATGACGCCATCCTCATCAGCCGCCGGAGTCACCTAGTGCAG”, the figure is 4480 fluorescence intensity (a.u.); as for “GTGTGAAAAGATGCTGGCCCAATTAATTTGCGCGCGTCATCGGAGTCACCTAGTGCAG”, 48700 fluorescence intensity (a.u.). For “GTTAACAGTAAGTTATTCTTTGAACTCCATATATTTGTTCCGGAGTCACCTAGTGCAG”, the binding signal is 3440 fluorescence intensity (a.u.). To “AAAATCATACGAACGGAAAAGCAAAAGATAGAAGCCAAAACGGAGTCACCTAGTGCAG” belongs 16500 fluorescence intensity (a.u.). As for “CCGATCTCCACCACCACCACCACCACGCGGGCGCGCGCACCGGAGTCACCTAGTGCAG”, the figure is 4580 fluorescence intensity (a.u.).

“CTTAATTAATTATACACACAAACATTCCCTCCAATGCATGCGGAGTCACCTAGTGCAG”: the binding signal is 3760 fluorescence intensity (a.u.). For the sequence “GAAATCTGAACAACCAAGTTACTACTGTACTTATGTTAGTCGGAGTCACCTAGTGCAG”, the binding signal is 20700 fluorescence intensity (a.u.).

“CAGTTCCCAGCTGGACCTCCGACCTCCTACCTCCTCACCTCGGAGTCACCTAGTGCAG”: the binding signal is 3340 fluorescence intensity (a.u.). As for “GCTGTCCTGCTCGTCGGCCTCCACGCGCGCTCATCGGCCTCGGAGTCACCTAGTGCAG”, the figure is 3240 fluorescence intensity (a.u.); as for “TTTGCCCATTTTATTCCCTTGCGTCATCCATTTACTGCTTCGGAGTCACCTAGTGCAG”, 13800 fluorescence intensity (a.u.); as for “CGTGTCATTGTCCAAAATGTCAAAGAAATATGGAACCGGACGGAGTCACCTAGTGCAG”, 15200 fluorescence intensity (a.u.).

For the sequence “TGTGACCGGTTTTGATTAGTTAAGGGACGCCGGGTATCTGCGGAGTCACCTAGTGCAG”, the binding signal is 31600 fluorescence intensity (a.u.).

For “TGACACCGTCGCCACCTCGCCACCCATCCATTTCCATTGCCGGAGTCACCTAGTGCAG”, the binding signal is 3650 fluorescence intensity (a.u.). To “TCCCTTGACGGTTTTGGCTGACGTGGCGCCTAGGTGGCTACGGAGTCACCTAGTGCAG” belongs 30000 fluorescence intensity (a.u.); to “TTCTAATTACTATTTAAGCTTATCCTAATTAACTCACATGCGGAGTCACCTAGTGCAG”, 3230 fluorescence intensity (a.u.). Turning to “CTCCCGCCGTGGCACGCGCGACGTGCCGCGTGCGCACAGGCGGAGTCACCTAGTGCAG”, the binding signal is 46800 fluorescence intensity (a.u.). For “CTCGCTGCTTCGCCCGCCACGTCACCCTCCTCCTCCTCCCCGGAGTCACCTAGTGCAG”, the binding signal is 62000 fluorescence intensity (a.u.). On to “ATCCCCGGTCATCTCGCCTCGTCTCGTCCCGTCCCTGCGCCGGAGTCACCTAGTGCAG”, for which the binding signal was 3460 fluorescence intensity (a.u.). Take “TGGGTCCCACGCAATAGTGGACCTGATGAATTGCAGGATTCGGAGTCACCTAGTGCAG”: the binding signal is 41100 fluorescence intensity (a.u.). For “TCTCAACCCTCAGGTAATCTACTGCTGCGCGTGGTGAATCCGGAGTCACCTAGTGCAG”, the binding signal is 4080 fluorescence intensity (a.u.). “TAGAGAGCGGTTTTGCTGACGTGGCGTATACGTGACGGTACGGAGTCACCTAGTGCAG”: the binding signal is 33100 fluorescence intensity (a.u.). For the sequence “CTTGGATCCAACGGCCACGGCTCTCTCATCGCCGCGCCCCCGGAGTCACCTAGTGCAG”, the binding signal was 46100 fluorescence intensity (a.u.). In the case of “ACGTCCACGAGTCCATGTCATGACACACCCCAAGTTGCTGCGGAGTCACCTAGTGCAG”, the binding signal was 5510 fluorescence intensity (a.u.). As for “GCATGGTGGCGGCGGGAAGGAGGAGTGGGGCGGCGGGTGCCGGAGTCACCTAGTGCAG”, the figure is 3770 fluorescence intensity (a.u.); as for “CTTCTCCTGCATGGCAAGTCGCTGATCACAACTACGCATCCGGAGTCACCTAGTGCAG”, 3610 fluorescence intensity (a.u.); as for “CCTCCATCTATGTCCTGCTGTCCAACATCTACGCGGATGCCGGAGTCACCTAGTGCAG”, 3820 fluorescence intensity (a.u.). Take “CCCTTCCTTCCTTCCTTTGCATCATCATCATCAACCCAATCGGAGTCACCTAGTGCAG”: the binding signal was 4440 fluorescence intensity (a.u.). Regarding “ATTGGGGAGAGGAGCTGGGCGAGGCGGGGCTTGGGCTCGGCGGAGTCACCTAGTGCAG”, the binding signal was 3390 fluorescence intensity (a.u.). For the sequence “CTGAAATGACCAGAATGCCCCTCCGTCCTACCCCACAATCCGGAGTCACCTAGTGCAG”, the binding signal is 19900 fluorescence intensity (a.u.). As for “TCCGAACATCCGCGTGTCTGCTTCTGCGCCAGCCCGAGCCCGGAGTCACCTAGTGCAG”, the figure is 44300 fluorescence intensity (a.u.); as for “CTTGTCGCATCTGAACGTGTCGAGTCACACCTGTGTGTTACGGAGTCACCTAGTGCAG”, 8330 fluorescence intensity (a.u.). In the case of “CCCAGCCCACAAAGGAAGCGAGATCACAATTTCTGGGCCGCGGAGTCACCTAGTGCAG”, the binding signal was 3400 fluorescence intensity (a.u.).

On to “CTAAATCCTCGGGTCCACATGTCATACTCAGCCTCTTTACCGGAGTCACCTAGTGCAG”, for which the binding signal was 5460 fluorescence intensity (a.u.).

“CGACCGACATATCTTCATAATTACCAAGTCATCATGCGACCGGAGTCACCTAGTGCAG”: the binding signal was 4520 fluorescence intensity (a.u.).

Consider “ATAATGCTGACTGAACTGCCATGTGTACGCCACGTAGACCCGGAGTCACCTAGTGCAG”, for which the binding signal was 27600 fluorescence intensity (a.u.). In the case of “CTTGGCCCAGAAACAACACACACACTCAAATCTGGATCCACGGAGTCACCTAGTGCAG”, the binding signal is 3790 fluorescence intensity (a.u.). For the sequence “TAAAAGCCAAGCACCATCTCGAAGTCTTCTTCCTCCTCCACGGAGTCACCTAGTGCAG”, the binding signal was 12500 fluorescence intensity (a.u.). “GCCTCGTTTGATTGGTCACATGCATGGAAAGAGACTCACACGGAGTCACCTAGTGCAG”: the binding signal is 16700 fluorescence intensity (a.u.). With “TTTTCTATAAATTTAGTCAAATATAACAAAGTTTGATTAGCGGAGTCACCTAGTGCAG”, the binding signal is 42600 fluorescence intensity (a.u.).

Take “TATATCTAGTTTGCTCAGACCTACTGCTATTTCTTTCTGACGGAGTCACCTAGTGCAG”: the binding signal is 41200 fluorescence intensity (a.u.).

“TCGCCCGCACGTGGCCCTCCTCTCCTCCCTCCCACCTCGTCGGAGTCACCTAGTGCAG”: the binding signal was 3380 fluorescence intensity (a.u.).
